Laboratory results: PubChem BioAssay AID602258 (National Center for Advancing Translational Sciences (NCATS), 2012)
Records with an inconclusive call do not appear. Where a call stands in place of a potency, no number is given. Calls of active or inactive are those of the source. Calls come from the whole dose curve; as a rule, active = well fitted activation curve with a large enough effect; inconclusive = small, poorly fitted or top-dose-only effect; inactive = no such curve, though single readings can be large or run the other way.

target: Relaxin receptor 2 (Homo sapiens) (UniProt Q8WXD0); assay: qHTS Assay for Agonists of the Relaxin Receptor RXFP1: RXFP2 SAR; settings: HEK293 RXFP2 cAMP TR-FRET agonist, 30 min; series mostly up to 78.1 µM
From the text: The relaxin hormone is involved in the variety of biological functions in normal tissues and diseases. The role of relaxin is well-established in female reproduction and parturition, mammary gland and endometrial development, maintenance of myometrial quiescence during pregnancy. Relaxin signaling through its G protein-coupled receptor (GPCR) RXFP1 results in ECM remodeling through regulation of collagen deposition, cell invasiveness, proliferation and overall tissue homeostasis. […] Recombinant human relaxin (rhRlx) is currently being tested in clinical trials as a protective agent in congestive heart failure, in treating severe preeclampsia, and as an anti-fibrotic agent in systemic sclerosis. Upon relaxin binding RXFP1 activation leads to the activation of adenylate cyclase (AC) via Gs. cAMP will activate PKA, which phosphorylates many signaling proteins. Thus, detection of cAMP increase is an easy and reliable indication of relaxin receptor activation. To screen for agonists of the relaxin receptor, a HEK293T cell line stably transfected with RXFP1 was used. RXFP1 activation was assayed by changes in cAMP levels as detected with a time-resolved fluorescence energy transfer (TR-FRET) cAMP detection kit. This assay measures activation of a cell expressing RXFP2, another GPCR targeted by relaxin, to determine the selectivity of compounds for RXFP1. NIH Chemical Genomics Center [NCGC] NIH Molecular Libraries Probe Production Centers Network [MLPCN] MLPCN Grant: R03 MH085705-01A1 Assay Submitter (PI): Alexander Agoulnik
This is a cell-based assay for cAMP second messenger response to screen for agonists of the RXFP2 receptor. The assay was conducted in the presence of a PDE4 inhibitor (Ro 20174). The cells were lysed and the cAMP levels were measured with a TR-FRET cAMP kit. Presence of cAMP in the cell lysate disrupts binding between the cryptate-labeled anti-cAMP and d2-labeled cAMP pair, leading to a decrease in the TR-FRET signal. Data were normalized to the controls for basal activity (buffer only) and 100% activity (29 nM porcine relaxin). The EC50 values were determined from concentration-response data modeled with the standard Hill equation 1536-well assay protocol for the HEK293 RXFP2 cAMP assay: (1) Add 3 ul HEK293 RXFP2 cell culture. 2000 cells/well in DMEM/F12, 10% FBS, 1x Pen/Strep (dispensed offline with MultiDrop Combi). (2) Incubate 16-24 hr at 37C, 5% CO2. (3) Add 1 ul 400uM Ro20174 in DPBS, 0.05% BSA, 0.005% Tween 20. (3) Add 23 nl compounds in DMSO solution. Final concentration was 0.5 - 58 uM. (4) Incubate 30 min at 37C, 5% CO2. (5) Add 1 ul cAMP-d2 in lysis buffer (HTRF cAMP HiRange kit, CisBio). (6) Add 1 ul anti-cAMP antibody-cryptate in lysis buffer (HTRF cAMP HiRange kit, CisBio). (7) Incubate 30 min at room temperature. (6) Detect the assay plate in a ViewLux plate reader (PerkinElmer) with Ex=320 nm, Em1=615 nm and Em2=665 nm. Keywords: relaxin, RXFP1, RXFP2, G-protein coupled receptor, cAMP, agonist, high throughput screening, MLSMR, MLSCN, NIH Roadmap, qHTS and NCGC

Sequence of Relaxin receptor 2 (Homo sapiens) (Q8WXD0 whole entry, looked up): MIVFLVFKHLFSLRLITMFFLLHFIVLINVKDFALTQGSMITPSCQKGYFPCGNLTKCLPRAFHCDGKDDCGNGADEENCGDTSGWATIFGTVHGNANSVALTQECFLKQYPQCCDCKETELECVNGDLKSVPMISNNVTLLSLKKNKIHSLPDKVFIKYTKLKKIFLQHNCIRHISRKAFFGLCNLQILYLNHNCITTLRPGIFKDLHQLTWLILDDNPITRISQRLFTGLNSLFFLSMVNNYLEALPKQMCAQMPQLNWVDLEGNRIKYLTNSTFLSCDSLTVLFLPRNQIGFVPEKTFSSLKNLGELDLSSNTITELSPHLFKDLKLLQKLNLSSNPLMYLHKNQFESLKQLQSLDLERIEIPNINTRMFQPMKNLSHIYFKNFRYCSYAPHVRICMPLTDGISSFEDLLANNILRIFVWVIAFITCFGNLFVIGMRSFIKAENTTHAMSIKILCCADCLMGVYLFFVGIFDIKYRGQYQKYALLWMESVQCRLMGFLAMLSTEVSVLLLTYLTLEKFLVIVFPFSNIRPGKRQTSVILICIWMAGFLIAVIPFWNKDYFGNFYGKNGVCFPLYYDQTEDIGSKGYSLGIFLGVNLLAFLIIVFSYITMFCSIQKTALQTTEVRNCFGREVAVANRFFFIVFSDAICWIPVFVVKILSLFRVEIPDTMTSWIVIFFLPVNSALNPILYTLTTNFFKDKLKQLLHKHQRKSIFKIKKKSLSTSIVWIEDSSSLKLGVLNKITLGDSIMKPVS

| Structure (SMILES) | Potency |
| --- | --- |
| CCOc1ccccc1C(=O)NCCC(=O)Nc1cccc(S(=O)(=O)C(F)(F)F)c1 | inactive |
| COc1cccc(C(=O)Nc2ccccc2C(=O)Nc2cccc(C(F)(F)F)c2)c1 | inactive |
| COCCOc1ccccc1C(=O)Nc1ccccc1C(=O)Nc1cccc(C(F)(F)F)c1 | 5.29 µM (active) |
| Cc1ccc(NC(=O)c2ccccc2NC(=O)C2CCCCC2)cc1 | inactive |
| O=C(Nc1cccc(-c2cccc(C(F)(F)F)c2)c1)c1ccccc1NC(=O)C1CCCCC1 | inactive |
| COCCOc1ccccc1C(=O)Nc1cccc(C(F)(F)F)c1 | inactive |
| Cc1ccccc1C(=O)Nc1ccccc1C(=O)Nc1cccc(C(F)(F)F)c1 | inactive |
| O=C(Nc1cccc(-c2ccccc2)c1)c1ccccc1NC(=O)C1CCCCC1 | inactive |
| O=C(Nc1cccc(-c2ccccc2C(F)(F)F)c1)c1ccccc1NC(=O)C1CCCCC1 | inactive |
| O=C(Nc1cccc(F)c1)c1ccccc1NC(=O)C1CCCCC1 | inactive |
| CCCCOc1ccccc1C(=O)Nc1ccccc1C(=O)Nc1cccc(S(=O)(=O)C(F)(F)F)c1 | inactive |
| COc1ccccc1-c1ccccc1C(=O)Nc1cccc(C(F)(F)F)c1 | inactive |
| CCCCC(=O)Nc1ccccc1C(=O)Nc1cccc(C(F)(F)F)c1 | inactive |
| COc1ccccc1C(=O)Nc1ccccc1C(=O)N(C)c1cccc(C(F)(F)F)c1 | inactive |
| CCOc1ccccc1C(=O)Nc1ccccc1C(=O)Nc1cccc(S(=O)(=O)C(F)(F)F)c1 | 7.47 µM (active) |
| O=C(NCc1cccc(C(F)(F)F)c1)c1ccccc1NC(=O)C1CCCCC1 | inactive |
| CCOc1ccccc1C(=O)Nc1cnccc1C(=O)Nc1cccc(S(=O)(=O)C(F)(F)F)c1 | inactive |
| O=C(Nc1ccccc1C(=O)Nc1cccc(C(F)(F)F)c1)c1ccccc1Cl | inactive |
| O=C(Nc1cccc(Br)c1)c1ccccc1NC(=O)C1CCCCC1 | inactive |
| CCCOc1ccccc1C(=O)Nc1ccccc1C(=O)Nc1cccc(S(=O)(=O)C(F)(F)F)c1 | inactive |
